According to PubChem BioAssay (Tox21):
Records with an inconclusive call do not appear. Calls of active or inactive are those of the source. Calls follow the shape of the dose curve; as a rule, active = well fitted cell-killing curve with a large enough effect in the repeat runs; inconclusive = weak or mixed curves; inactive = no such curve, though single readings can be large or run the other way.

Experiment: qHTS assay for identifying genotoxic compounds that show differential cytotoxicity against isogenic chicken DT40 cell lines with known DNA damage response pathways - Rad54/Ku70 mutant cell line (AID 743015); also: nearly all actives have a fitted effect of over 60% in size
Conditions: DT40 Rad54/Ku70 mutant viability, CellTiter-Glo, 40 h; series mostly up to 66.8 µM; activity change, negative = cytotoxicity: at the top concentration
From the text: National Center for Advancing Translational Sciences [NCATS]
NIH Chemical Genomics Center [NCGC]
U.S. Environmental Protection Agency [EPA]
National Institutes of Environmental Health Sciences [NIEHS]
National Toxicology Program [NTP]
U.S. Food and Drug Administration [FDA]
DNA repair pathways play a critical role in cellular homeostasis by repairing DNA damage induced by endogenous processes and xenobiotics. Isogenic chicken DT40 cell lines deficient in different DNA repair pathways can be used to identify genotoxic compounds and aid in characterizing the nature of the DNA damage induced. Two DNA repair-deficient cell lines with disrupted genes, Rad54/Ku70 or Rev3, were used to screen the Tox21 10K compound library. Possible genotoxicity was based on the presence of a significant increase in cytotoxicity in one or more of the DNA repair-deficient cell lines compared to that observed in the parental DNA repair-proficient cell line. CellTiter Glo viability assay (Promega, Madison, WI) was used to measure cell viability in these cells after compound treatment. This assay includes the data from the Rad54/Ku70 mutant cell line.
Tox21 Assay Protocol Summary:
300 DT40 mutant cells in 5 uL/well were dispensed into white, solid-bottom 1536-well plates using a Multidrop Combi (ThermoFisher Scientific, Waltham, MA) dispenser. After the assay plates were incubated at 37 C/5% CO2 for approximately 0.5 hour, 23 nL of compounds dissolved in DMSO, positive controls or DMSO only was transferred into the assay plate by a pintool work station (Kalypsys, San Diego, CA). The assay plates were incubated at 37 C/5% CO2 for 40 hours. After 5 uL per well of CellTiter-Glo reagent was added into each well of the assay plates, the plates were incubated for 30 min at room temperature and the luminescence intensity of the plates was measured using a ViewLux (PerkinElmer, Shelton, CT) plate reader.
% is scaled to controls: 0 for no effect and ±100 for the full control effect; potency is read from the fitted curve at half-maximal effect.

| Structure (SMILES) | activity change, negative = cytotoxicity | Potency |
| --- | --- | --- |
| CCOc1ccccc1OCC | -11.3% (inactive) |  |
| CC12CCC(C(=O)C1=O)C2(C)C (stereo not given) | 0.828% [at 95.1 µM] (inactive) |  |
| CC(=O)Nc1ccc(OCC(O)CNC(C)C)cc1 (stereo not given) | 14.1% (inactive) |  |
| COc1cc(C(=O)NCc2ccc(OCCN(C)C)cc2)cc(OC)c1OC | 4.72% [at 30.7 µM] (inactive) |  |
| C=C(C)C(=O)OCC1CCCO1 (stereo not given) | -2.04% (inactive) |  |
| CC(C)(C#N)Nc1nc(Cl)nc(NC2CC2)n1 | -11.2% (inactive) |  |
| NC(=O)Cc1cccc2ccccc12 | 1.96% (inactive) |  |
| CCCCCC(C)N (stereo not given) | 3.89% (inactive) |  |
| CCN(CC#N)c1cccc(C)c1 | 0.33% (inactive) |  |
| Cc1ccnc(NS(=O)(=O)c2ccc(N)cc2)n1 | 5.47% [at 30.7 µM] (inactive) |  |
| OCCc1ccccn1 | 0.974% (inactive) |  |
| CCN1CCOCC1 | 5.01% (inactive) |  |
| C=COC(=O)C(C)(CC)CCC(C)C (stereo not given) | 5.28% (inactive) |  |
| CC(=O)N[C@H]1[C@H]([C@H](O)[C@H](O)CO)OC(C(=O)O)=C[C@@H]1N=C(N)N | 5.95% (inactive) |  |
| CCOC(=O)OC(C)OC1=C(C(=O)Nc2ccccn2)N(C)S(=O)(=O)c2ccccc21 (stereo not given) |  | 0.944 µM (active) |
| NC(=O)N1c2ccccc2CC(=O)c2ccccc21 |  | 5.96 µM (active) |
| CC(=O)NC(=O)c1ccccc1O | 10.6% (inactive) |  |
| CCCO[Si](OCCC)(OCCC)OCCC | -0.0095% (inactive) |  |
| CC1OC1C1CCC2(C)OC2C1 (stereo not given) | 8.68% (inactive) |  |
| O=C(O)CNC(=O)c1ccc(CO)o1 | 5.82% (inactive) |  |

| Structure (SMILES) | activity change, negative = cytotoxicity | Potency |
| --- | --- | --- |
| O=C(O)Cc1csc(-c2ccc(Cl)cc2)n1 | -3.59% (inactive) |  |
| COCCOC[C@H](CC1(C(=O)NC2CCC(C(=O)O)CC2)CCCC1)C(=O)Oc1ccc2c(c1)CCC2 (stereo not given in full) | -11.4% (inactive) |  |
| CCCCCCCC1CCCC1=O (stereo not given) | 9.17% (inactive) |  |
| CC(C)CC(C)(N)C#N (stereo not given) | -1.57% [at 95.1 µM] (inactive) |  |
| Cc1c(N)c(=O)n(-c2ccccc2)n1C | -1.84% [at 30.7 µM] (inactive) |  |
| C[N+]1(C)CCCC(OC(=O)C(O)(c2ccccc2)c2ccccc2)C1 (stereo not given) | -9.52% [at 30.7 µM] (inactive) |  |
| CCCCCCCCCCCCCCCCCCO | 1.11% (inactive) |  |
| C=CCCC(=O)O | 9.11% (inactive) |  |
| C[N+]12CCC(CC1)C(OC(=O)C(O)(c1ccccc1)c1ccccc1)C2 (stereo not given) | 9.65% [at 30.7 µM] (inactive) |  |
| CO[C@@]1(NC(=O)CSC[C@@H](N)C(=O)O)C(=O)N2C(C(=O)O)=C(CSc3nnnn3C)CS[C@@H]21 | -0.26% (inactive) |  |
| [Ca+2] | 1.84% (inactive) |  |
| COc1ccc2cc1Oc1cc3c(cc1OC)CC[N+](C)(C)[C@H]3Cc1ccc(cc1)Oc1c(OC)c(OC)cc3c1[C@@H](C2)[N+](C)(C)CC3 | 11.1% (inactive) |  |
| O=S(=O)(O)c1cccc2ccccc12 | -14% (inactive) |  |
| CC1=NS(=O)(=O)c2cc(Cl)ccc2N1 | -2.28% (inactive) |  |
| CCCCS(=O)(=O)N[C@@H](Cc1ccc(OCCCCC2CCNCC2)cc1)C(=O)O | 1.17% (inactive) |  |
| CCOCC(C)O (stereo not given) | -17.5% (inactive) |  |
| O=S(=O)(O)c1cccc(S(=O)(=O)O)c1 | -6.4% (inactive) |  |
| O=C(O)CNC(=O)c1ccccc1 | 5.3% (inactive) |  |
| Nc1ccncc1N | 8.49% (inactive) |  |
| CC(C)CCCO | 2.38% (inactive) |  |
